# The source made the active and inactive calls.
# Key:
# [1] = optical density shifts of acrAB sulA E. coli – strain DRC41, OD650, 48 h, E. coli filamentation inducer project, primary screen (AID 1152); conditions: higher = more signal, called active from +8 up or from −8 down;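 further: E. coli MC1000 strain DRC41 lacking acrAB efflux pump and sulA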
# [2] = probe aLefty1 binding on compound microarray – biochemical, small-molecule microarray, 635/667 nm fluorescence, primary screen (AID 1153); conditions: higher = more signal;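 further: score merges spot fluorescence with signal-to-noise ratio from the scanned slide images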
# [3] = plasmodial surface anion channel blockers, osmotic lysis – cell-based, P. falciparum Indochina, OD700, 1 h, primary screen (AID 1154); conditions: P. falciparum Indochina infected RBC osmotic lysis, higher = more signal, called active from +8 up or from −8 down
# [4] = plasmodial surface anion channel blockers, osmotic lysis – cell-based, P. falciparum Indochina, OD700, 2 h, primary screen (AID 1155);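 further: lysis reports solute entry through the parasite surface anion channel PSAC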; conditions: P. falciparum Indochina infected erythrocytes, higher = more signal, called active from +8 up or from −8 down
# [5] = changes in parasitized red cell lysis, either direction – P. falciparum Indochina, OD700, 3 h, PSAC antagonist project, primary screen (AID 1156); conditions: P. falciparum-infected erythrocytes, osmotic lysis, higher = more signal, called active from +8 up or from −8 down
# [6] = plasmodial surface anion channel blockers, osmotic lysis – cell-based, P. falciparum Indochina, OD700, 18 h, primary screen (AID 1157); conditions: P. falciparum Indochina infected erythrocytes, osmotic lysis OD700, 18 h; higher = more signal, called active from +8 up or from −8 down
# [7] = S6 kinase pathway phospho-S6 level changes – cell-based, A549, cytoblot, luminescence, serum-stimulated, primary screen (AID 1158); conditions: 5 h, higher = more signal;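 further: serum-stimulated A549 lung adenocarcinoma cells; signal is phosphorylated S6 detected by cytoblot immunostaining with HRP secondary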
# [8] = biological target: NADPH oxidase 2 (Homo sapiens) (UniProt P04839); assay: compounds shifting NOX2 Amplex Red fluorescence – cell-based, HEK293-NOX2, PMA-stimulated, NOX inhibitor project, primary screen (AID 1159); conditions: 45 min, higher = more signal, called active from +8 up or from −8 down; further: test concentration not given here
# [9] = biological target: NADPH oxidase 4 (Homo sapiens) (UniProt Q9NPH5); assay: compounds shifting NOX4 Amplex Red fluorescence – cell-based, HEK293-NOX4, tetracycline-induced, NOX inhibitor project, primary screen (AID 1160); conditions: HEK293-NOX4, Amplex Red H2O2 fluorescence, 45 min; higher = more signal, called active from +8 up or from −8 down
# [10] = biological target: NADPH oxidase 5 (Homo sapiens) (UniProt Q96PH1); assay: compounds shifting NOX5 Amplex Red fluorescence – cell-based, HEK293-NOX5, NOX inhibitor project, primary screen (AID 1161); conditions: HEK293-NOX5, ionomycin, 45 min, higher = more signal
# [11] = compound effects on lung adenocarcinoma cell viability – A549, calcein-AM fluorescence, 48 h, basal, profiling panel (AID 1162); conditions: higher = more signal; further: test concentration not given here
# [12] = compound effects on differentiated 3T3-L1 adipocyte viability – cell-based, 3T3-L1 adipocytes, calcein-AM fluorescence, 48 h, basal, profiling panel (AID 1163); conditions: 3T3-L1 adipocytes viability, higher = more signal; further: test concentration not given here
# [13] = compound effects on hepatocellular carcinoma cell viability – HepG2, calcein-AM fluorescence, 48 h, basal, profiling panel (AID 1164); conditions: higher = more signal; further: test concentration not given here
# [14] = compound effects on multiple myeloma cell viability – MM1S, calcein-AM fluorescence, 48 h, basal, profiling panel (AID 1165); conditions: higher = more signal; further: test concentration not given here
# [15] = calcein-AM signal in unstimulated myeloma cells – cell-based, calcein-AM fluorescence, 48 h, PK04 Diversity Set, profiling panel (AID 1166); conditions: RPMI8226 myeloma viability, higher = more signal;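 further: cells grown under basal conditions without added stimulus; test concentration not given here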
# [16] = JC-1 mitochondrial signal, unstimulated HepG2 cells – cell-based, JC-1 fluorescence, 24 h, 100 nL compound, profiling panel (AID 1167); conditions: HepG2 mitochondrial potential, higher = more signal; further: test concentration not given here
# [17] = JC-1 mitochondrial signal, unstimulated adipocytes – cell-based, JC-1 fluorescence, 3T3-L1 adipocytes, 24 h, 100 nL compound, profiling panel (AID 1168); conditions: JC-1 mitochondrial fluorescence, higher = more signal, called active from +8 up or from −8 down; further: test concentration not given here
# [18] = JC-1 mitochondrial signal, unstimulated myeloma cells – cell-based, JC-1 fluorescence, RPMI8226, 24 h, 100 nL compound, profiling panel (AID 1169); conditions: JC-1 mitochondrial potential fluorescence, higher = more signal; further: test concentration not given here
# [19] = JC-1 mitochondrial signal, unstimulated MM1S myeloma – cell-based, JC-1 fluorescence, 24 h, 100 nL compound, profiling panel (AID 1170); conditions: MM1S mitochondrial potential, higher = more signal; further: test concentration not given here
# [20] = resazurin metabolic signal in A549 cells – cell-based, resazurin fluorescence, 24 h, PK04 Diversity Set, profiling panel (AID 1171); conditions: A549 viability, higher = more signal, called active from +8 up or from −8 down; further: test concentration not given here
# NADPH oxidase 4 (Homo sapiens), sequence (Q9NPH5 whole entry, looked up): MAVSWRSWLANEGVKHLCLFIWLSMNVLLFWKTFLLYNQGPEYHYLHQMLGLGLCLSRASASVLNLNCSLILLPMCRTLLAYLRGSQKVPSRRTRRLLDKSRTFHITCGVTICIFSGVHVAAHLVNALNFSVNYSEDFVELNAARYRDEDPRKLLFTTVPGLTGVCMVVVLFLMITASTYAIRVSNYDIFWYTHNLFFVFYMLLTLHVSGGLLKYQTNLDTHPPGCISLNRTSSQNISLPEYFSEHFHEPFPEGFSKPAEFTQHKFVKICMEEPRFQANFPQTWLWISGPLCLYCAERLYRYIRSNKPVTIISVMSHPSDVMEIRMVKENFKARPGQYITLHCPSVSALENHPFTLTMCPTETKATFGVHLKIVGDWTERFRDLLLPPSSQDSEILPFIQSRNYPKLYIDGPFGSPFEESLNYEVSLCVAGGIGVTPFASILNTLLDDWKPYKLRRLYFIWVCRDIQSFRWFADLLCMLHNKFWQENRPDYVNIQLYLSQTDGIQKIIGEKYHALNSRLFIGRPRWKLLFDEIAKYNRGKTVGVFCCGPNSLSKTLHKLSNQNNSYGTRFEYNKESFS
# NADPH oxidase 5 (Homo sapiens), sequence (Q96PH1 whole entry, looked up): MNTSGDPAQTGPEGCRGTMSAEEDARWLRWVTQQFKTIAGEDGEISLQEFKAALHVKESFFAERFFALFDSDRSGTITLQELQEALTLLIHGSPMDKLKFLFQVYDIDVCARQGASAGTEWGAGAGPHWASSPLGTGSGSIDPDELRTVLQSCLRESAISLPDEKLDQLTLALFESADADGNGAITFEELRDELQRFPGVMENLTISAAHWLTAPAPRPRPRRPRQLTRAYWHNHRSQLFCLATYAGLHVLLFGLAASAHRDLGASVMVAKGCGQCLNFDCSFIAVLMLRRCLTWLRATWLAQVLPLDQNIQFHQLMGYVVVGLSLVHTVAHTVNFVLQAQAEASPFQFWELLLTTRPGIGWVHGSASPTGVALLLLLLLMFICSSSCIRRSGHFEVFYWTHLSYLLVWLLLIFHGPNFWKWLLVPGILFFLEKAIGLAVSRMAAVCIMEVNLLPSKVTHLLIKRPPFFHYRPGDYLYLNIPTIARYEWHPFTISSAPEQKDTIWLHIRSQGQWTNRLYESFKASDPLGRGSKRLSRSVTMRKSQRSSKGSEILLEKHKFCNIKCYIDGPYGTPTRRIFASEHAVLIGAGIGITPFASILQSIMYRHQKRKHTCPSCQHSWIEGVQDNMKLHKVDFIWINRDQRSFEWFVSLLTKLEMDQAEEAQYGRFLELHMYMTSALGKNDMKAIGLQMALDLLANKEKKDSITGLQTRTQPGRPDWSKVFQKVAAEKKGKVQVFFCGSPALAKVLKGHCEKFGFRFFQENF
# NADPH oxidase 2 (Homo sapiens), sequence (P04839 whole entry, looked up): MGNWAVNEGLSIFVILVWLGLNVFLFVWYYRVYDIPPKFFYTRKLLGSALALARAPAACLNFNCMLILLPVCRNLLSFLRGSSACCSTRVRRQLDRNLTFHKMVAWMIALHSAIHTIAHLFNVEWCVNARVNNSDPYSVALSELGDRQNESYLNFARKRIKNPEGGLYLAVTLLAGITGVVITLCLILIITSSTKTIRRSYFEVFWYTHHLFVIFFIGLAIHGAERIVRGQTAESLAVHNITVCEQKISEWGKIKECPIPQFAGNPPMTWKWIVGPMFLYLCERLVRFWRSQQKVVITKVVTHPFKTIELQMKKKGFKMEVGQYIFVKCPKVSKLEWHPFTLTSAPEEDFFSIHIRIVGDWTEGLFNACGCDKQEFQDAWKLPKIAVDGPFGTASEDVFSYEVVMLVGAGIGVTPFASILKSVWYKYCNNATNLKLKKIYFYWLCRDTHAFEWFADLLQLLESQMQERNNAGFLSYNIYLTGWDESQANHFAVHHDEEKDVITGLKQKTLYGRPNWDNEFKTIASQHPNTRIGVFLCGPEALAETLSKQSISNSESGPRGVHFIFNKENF
Compound,z-score [1],composite z-score [2],z-score [3],z-score [4],z-score [5],z-score [6],z-score [7],z-score [8],z-score [9],z-score [10],z-score [11],z-score [12],z-score [13],z-score [14],z-score [15],z-score [16],z-score [17],z-score [18],z-score [19],z-score [20]
CC(C)CON=C1C[C@@H](O)[C@@H](O)[C@@H]2[C@@H]3C(=O)N(C(C)(C)C)C(=O)[C@@H]3CC[C@@H]12,-1.53 (inactive),-0.268,0.778 (inactive),-0.692 (inactive),0.695 (inactive),-2.29 (inactive),1.13,0.571 (inactive),-0.75 (inactive),-2.22,-0.502,1.07,-0.337,0.086,-0.289,-0.0218,0.174 (inactive),-0.865,0.342,-0.288 (inactive)
O=C(NCCC[N+]1=CC=NC1c1ccccc1)N1CCCc2nc(-c3ccc(Br)cc3)ccc21 (stereo not given),0.315 (inactive),-0.164,5.32 (inactive),0.705 (inactive),1.5 (inactive),0.518 (inactive),-0.26,0.528 (inactive),-0.261 (inactive),-1.64,0.478,-1.13,-0.598,-2.52,-0.77,1.13,-0.141 (inactive),0.184,-0.404,0.811 (inactive)
O=C1[C@H]2[C@H]3[C@H](O)[C@H](O)CC(=NOCc4ccccc4)[C@@H]3CC[C@H]2C(=O)N1c1cccc(Oc2ccccc2)c1,1.16 (inactive),0.082,2.88 (inactive),1.72 (inactive),1.19 (inactive),0.845 (inactive),-0.116,-1.11 (inactive),0.735 (inactive),-1.18,0.794,-0.746,-0.505,0.213,0.3,-0.231,-0.145 (inactive),0.542,-1.68,-0.227 (inactive)
CC#CCOCCC=C1c2ccccc2[C@@H](OC)[C@@H]1C,0.673 (inactive),-0.0004,1.25 (inactive),-0.16 (inactive),-0.156 (inactive),0.0739 (inactive),-0.161,0.114 (inactive),0.936 (inactive),0.696,0.0337,0.182,0.788,-2.36,-0.234,-0.19,-0.669 (inactive),-0.773,-0.831,0.349 (inactive)
COc1ccc(OC[C@H]2CN3[C@@H](CC[C@@H](C)[C@@H]3c3ccc(Br)cc3)C(=O)O2)cc1,-0.228 (inactive),0.0861,2.04 (inactive),1.25 (inactive),0.345 (inactive),0.343 (inactive),0.936,-0.783 (inactive),-1.61 (inactive),-0.392,-0.0668,0.0118,-0.227,0.829,-1.2,-0.057,-0.187 (inactive),0.979,0.381,-0.914 (inactive)
C=CC[C@@H]1C=C[C@H](Oc2ccc(C)cc2)[C@@H](COC(=O)NCc2cccc3ccccc23)O1,-0.575 (inactive),-0.0501,2.39 (inactive),0.852 (inactive),-0.508 (inactive),0.346 (inactive),-0.783,0.839 (inactive),-0.187 (inactive),-0.146,-0.273,0.479,-0.542,-1.41,-1.71,0.294,-0.483 (inactive),0.78,0.147,1.99 (inactive)
O=C1[C@H]2[C@H]3[C@H](O)[C@H](O)CC(=NO[C@@H]4O[C@H](CO)[C@@H](O)[C@H](O)[C@H]4O)[C@@H]3CC[C@H]2C(=O)N1C[C@@H]1CCCO1,-1.2 (inactive),-0.0462,0.377 (inactive),-0.963 (inactive),0.389 (inactive),-2.39 (inactive),0.054,-2.04 (inactive),-0.772 (inactive),-0.711,-0.863,-0.0334,-0.618,-0.0584,-2.03,-0.42,-0.0322 (inactive),0.0485,-1.16,0.226 (inactive)
COc1ccc(COC(=O)NN=C2C[C@@H](O)[C@@H](O)[C@@H]3[C@@H]4C(=O)N(C(C)(C)C)C(=O)[C@@H]4CC[C@@H]23)cc1,0.244 (inactive),-0.328,0.339 (inactive),-0.039 (inactive),-0.609 (inactive),-0.0118 (inactive),1.14,-0.384 (inactive),0.808 (inactive),0.315,0.901,0.514,-0.777,0.569,-0.448,-1.08,-1.14 (inactive),-0.379,0.34,0.259 (inactive)
COc1ccc(O[C@H]2C=C[C@@H](c3ccccc3)O[C@@H]2COC(=O)CCC(C)=NOC[C@@H](O)COCc2ccco2)cc1,-1.45 (inactive),-1.43,6.71 (inactive),-1.05 (inactive),0.382 (inactive),-2.06 (inactive),1.18,-3.53 (inactive),-0.876 (inactive),-4.55,0.944,0.651,0.599,-1.89,0.107,-0.918,0.0665 (inactive),-0.313,-1.12,0.402 (inactive)

# Source: PubChem BioAssay
